Assay results: PubChem BioAssay (NCATS)
Several values for one entry are separate records, joined by “and”; a condition that tells them apart may be missing. Equal values may be shown once. Records with an inconclusive call do not appear. Entries that show only a call come without a potency. Activity calls are given as the source filed them. Unless noted, calls follow the shape of the dose curve; as a rule, active = well fitted curve in the direction sought with a large enough effect; inconclusive = small, poorly fitted or top-dose-only effect, or another doubt; inactive = no such curve, though single readings can be large; an effect the other way counts as inactive or inconclusive.

Legend:
[1] = target: Calcium and integrin-binding protein 1 (Homo sapiens) (UniProt Q99828); assay: Primary qHTS for Identification of Calcium Integrin Binding Protein 1 (CIB1) Competitor (AID 1508620);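 also: GST tagged CIB1 binding a fluorescein labelled alphaIIb integrin peptide tracer; top concentration of the series differs between compounds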
Sequence of Calcium and integrin-binding protein 1 (Homo sapiens) (Q99828 whole entry, looked up): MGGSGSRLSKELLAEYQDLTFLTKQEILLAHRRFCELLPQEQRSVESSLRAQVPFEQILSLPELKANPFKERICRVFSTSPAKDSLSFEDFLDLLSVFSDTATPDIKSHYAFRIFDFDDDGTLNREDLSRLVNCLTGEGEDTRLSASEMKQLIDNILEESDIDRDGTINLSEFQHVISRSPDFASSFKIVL
Procedure, shortened: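 Fluorescence polarization competition: CIB1-GST (1 uM final) preincubated with compound 15 min at room temperature, then FITC-labeled alphaIIb peptide (100 nM final) added for another 15 min. Polarization read at Ex 480/Em 540.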

[2] = Primary qHTS for small molecule stabilizers of the endoplasmic reticulum resident proteome: Secreted ER Calcium Modulated Protein (SERCaMP) assay (AID 1508630)
Procedure, shortened: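 The SH-SY5Y reporter protocol was run at 3 concentrations up to 38.3 uM (primary) or 11 concentrations (follow-up): 16 h compound, 100 nM thapsigargin for 4 h, then extracellular luciferase luminescence.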

[3] = target: Cytochrome P450 2D6 (Homo sapiens) (UniProt P10635); assay: Cytochrome P450 family 2 subfamily D member 6 (CYP2D6) small molecule antagonists: luciferase biochemical (cell-free) qHTS assay (AID 1645840; active = well fitted curve in the direction sought with a large enough effect in the repeat runs; an effect the other way counts as inactive or inconclusive; also: potency is read from the fitted curve at half-maximal effect; nearly all actives have a fitted effect of over 55% in size)
Sequence of Cytochrome P450 2D6 (Homo sapiens) (P10635 whole entry, looked up): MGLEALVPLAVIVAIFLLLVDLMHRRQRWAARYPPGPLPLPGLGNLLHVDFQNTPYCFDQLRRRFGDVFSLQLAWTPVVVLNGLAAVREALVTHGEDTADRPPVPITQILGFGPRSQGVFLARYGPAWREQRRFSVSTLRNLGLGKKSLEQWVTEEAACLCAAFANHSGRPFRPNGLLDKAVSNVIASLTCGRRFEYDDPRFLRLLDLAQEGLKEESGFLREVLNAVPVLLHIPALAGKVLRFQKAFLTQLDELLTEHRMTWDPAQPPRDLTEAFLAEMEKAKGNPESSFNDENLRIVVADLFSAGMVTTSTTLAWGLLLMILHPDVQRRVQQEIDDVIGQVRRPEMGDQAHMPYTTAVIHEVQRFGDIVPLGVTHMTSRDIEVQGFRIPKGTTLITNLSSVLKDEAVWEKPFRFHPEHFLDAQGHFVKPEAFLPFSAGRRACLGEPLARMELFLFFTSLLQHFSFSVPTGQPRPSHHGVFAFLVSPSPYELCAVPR
Procedure, shortened: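 P450-Glo CYP2D6 system: proluciferin substrate converted by enzyme to luciferin, read by luminescence proportional to activity. Enzyme-substrate mix with compound 10 min at room temperature, then NADPH regeneration 1 h before detection reagent.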

[4] = Primary qHTS for inhibitors of nuclear receptor binding SET domain protein 2 (NSD2) in an isogenic RCH-ACV NSD2 p.E1099K mutant (9B) (AID 1645876); also: nearly all actives have a fitted effect of over 70% in size; also: potency is read from the fitted curve at half-maximal effect
[5] = target: Rap guanine nucleotide exchange factor 3 (Homo sapiens) (UniProt O95398); assay: Confirmatory qHTS for antagonist of cAMP-regulated guanine nucleotide exchange factor 3 (EPAC1) (AID 1645880); conditions: EPAC1 Rap1B-BODIPY-GDP exchange, fluorescence; also: potency is read from the fitted curve at half-maximal effect; nearly all actives have a fitted effect of over 55% in size
Sequence of Rap guanine nucleotide exchange factor 3 (Homo sapiens) (O95398 whole entry, looked up): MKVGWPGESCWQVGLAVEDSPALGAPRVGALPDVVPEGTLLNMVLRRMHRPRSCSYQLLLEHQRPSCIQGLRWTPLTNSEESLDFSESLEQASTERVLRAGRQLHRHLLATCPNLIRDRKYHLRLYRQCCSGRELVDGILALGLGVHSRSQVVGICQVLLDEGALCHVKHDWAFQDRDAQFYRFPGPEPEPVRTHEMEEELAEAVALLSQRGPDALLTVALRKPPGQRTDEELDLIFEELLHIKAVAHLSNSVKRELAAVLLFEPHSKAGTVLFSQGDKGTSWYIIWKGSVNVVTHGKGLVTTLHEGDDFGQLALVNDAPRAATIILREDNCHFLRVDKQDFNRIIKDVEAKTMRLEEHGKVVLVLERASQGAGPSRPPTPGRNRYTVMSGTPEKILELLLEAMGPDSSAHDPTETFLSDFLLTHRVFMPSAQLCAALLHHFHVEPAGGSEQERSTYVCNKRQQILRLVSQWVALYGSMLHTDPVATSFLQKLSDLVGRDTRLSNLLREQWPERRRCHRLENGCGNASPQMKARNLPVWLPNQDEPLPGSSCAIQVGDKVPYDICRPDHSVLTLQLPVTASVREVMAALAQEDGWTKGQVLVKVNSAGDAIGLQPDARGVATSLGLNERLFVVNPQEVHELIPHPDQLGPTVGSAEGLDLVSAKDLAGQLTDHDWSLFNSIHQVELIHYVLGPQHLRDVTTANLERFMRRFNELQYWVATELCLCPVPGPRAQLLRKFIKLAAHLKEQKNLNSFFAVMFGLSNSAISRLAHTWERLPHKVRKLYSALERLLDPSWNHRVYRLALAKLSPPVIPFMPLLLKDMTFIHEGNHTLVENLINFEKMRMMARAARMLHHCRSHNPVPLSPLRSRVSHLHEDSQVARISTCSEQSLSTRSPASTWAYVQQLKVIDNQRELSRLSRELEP
Procedure, shortened: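 Released BODIPY-GDP fluoresces less than Rap1-bound BODIPY-GDP; the signal is followed at 480/540 nm at 5-min intervals over 30 min, after 5 min at room temperature. Reactions contain 100 nM EPAC1, 250 nM RAP1B-BODIPY-GDP and 50 uM GDP; results are normalized to ATA and DMSO.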

[6] = target: Rap guanine nucleotide exchange factor 3 (Homo sapiens) (UniProt O95398); assay: Confirmatory qHTS for agonist of cAMP-regulated guanine nucleotide exchange factor 3 (EPAC1) (AID 1645881);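 also: EPAC1 catalysed release of BODIPY-GDP from Rap1B seen as fluorescence loss; nearly all actives have a fitted effect of over 75% in size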
[7] = target: Rap guanine nucleotide exchange factor 4 (Homo sapiens) (UniProt Q8WZA2); assay: Confirmatory qHTS for agonist of cAMP-regulated guanine nucleotide exchange factor 4 (EPAC2) (AID 1645884);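 also: nucleotide exchange releases bodipy-GDP from Rap1 and this lowers its fluorescence; nearly all actives have a fitted effect of over 65% in size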
Sequence of Rap guanine nucleotide exchange factor 4 (Homo sapiens) (Q8WZA2 whole entry, looked up): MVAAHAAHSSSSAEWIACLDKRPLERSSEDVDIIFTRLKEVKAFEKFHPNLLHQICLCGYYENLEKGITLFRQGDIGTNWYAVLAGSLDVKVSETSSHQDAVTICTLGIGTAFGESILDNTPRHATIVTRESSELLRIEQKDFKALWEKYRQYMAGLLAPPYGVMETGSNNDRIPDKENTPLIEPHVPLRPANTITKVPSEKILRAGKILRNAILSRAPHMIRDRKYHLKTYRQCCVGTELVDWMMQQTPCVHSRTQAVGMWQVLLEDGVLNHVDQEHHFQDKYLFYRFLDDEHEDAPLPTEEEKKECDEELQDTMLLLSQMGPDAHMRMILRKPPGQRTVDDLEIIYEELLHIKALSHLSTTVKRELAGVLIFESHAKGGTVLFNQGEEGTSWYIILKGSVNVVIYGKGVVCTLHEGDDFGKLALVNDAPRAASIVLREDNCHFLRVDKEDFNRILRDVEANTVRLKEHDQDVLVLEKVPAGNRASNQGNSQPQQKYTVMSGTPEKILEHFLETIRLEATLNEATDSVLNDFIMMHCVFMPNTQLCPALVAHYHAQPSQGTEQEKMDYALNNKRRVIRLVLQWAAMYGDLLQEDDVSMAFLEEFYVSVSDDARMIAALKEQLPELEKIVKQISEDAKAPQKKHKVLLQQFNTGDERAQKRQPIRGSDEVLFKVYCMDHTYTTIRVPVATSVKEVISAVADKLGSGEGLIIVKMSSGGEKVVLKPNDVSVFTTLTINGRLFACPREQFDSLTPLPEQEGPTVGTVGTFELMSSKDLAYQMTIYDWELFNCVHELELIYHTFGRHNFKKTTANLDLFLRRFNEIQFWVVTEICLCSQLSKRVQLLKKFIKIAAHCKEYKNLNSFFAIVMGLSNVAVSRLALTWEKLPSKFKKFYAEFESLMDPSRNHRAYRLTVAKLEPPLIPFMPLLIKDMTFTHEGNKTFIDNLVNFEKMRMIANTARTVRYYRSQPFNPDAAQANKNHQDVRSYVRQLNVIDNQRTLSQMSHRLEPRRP

[8] = target: Rap guanine nucleotide exchange factor 4 (Homo sapiens) (UniProt Q8WZA2); assay: Confirmatory qHTS for antagonist of cAMP-regulated guanine nucleotide exchange factor 4 (EPAC2) (AID 1645885); conditions: EPAC2 Rap1B-BODIPY-GDP exchange fluorescence, biochemical; also: potency is read from the fitted curve at half-maximal effect; nearly all actives have a fitted effect of over 25% in size
[9] = target: Rap guanine nucleotide exchange factor 3 (Homo sapiens) (UniProt O95398); assay: Counterscreen qHTS for antagonist of cAMP-regulated guanine nucleotide exchange factor 3 (EPAC1) (AID 1645888)
Procedure, shortened: (§1)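 Measured: fluorescence of BODIPY-GDP bound to Rap1B, which falls as exchange proceeds. Conditions include 50 uM competing GDP, 5 and 30 min reads, and a later cAMP challenge for antagonist detection.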

[10] = target: Rap guanine nucleotide exchange factor 3 (Homo sapiens) (UniProt O95398); assay: Counterscreen qHTS for agonist of cAMP-regulated guanine nucleotide exchange factor 3 (EPAC1) (AID 1645889); also: nearly all actives have a fitted effect of over 40% in size
Procedure, shortened: as §1

[11] = target: Catechol O-methyltransferase (Homo sapiens) (UniProt P21964); assay: Confirmatory Screen for Target Class Profiling of Small Molecule Inhibitors of Methyltransferases (AID 1745852); conditions: MTase-Glo luminescence, SAH detection, recombinant enzyme; measured here: COMT max response; stronger effect = lower value
Sequence of Catechol O-methyltransferase (Homo sapiens) (P21964 whole entry, looked up, the tested form may be a part): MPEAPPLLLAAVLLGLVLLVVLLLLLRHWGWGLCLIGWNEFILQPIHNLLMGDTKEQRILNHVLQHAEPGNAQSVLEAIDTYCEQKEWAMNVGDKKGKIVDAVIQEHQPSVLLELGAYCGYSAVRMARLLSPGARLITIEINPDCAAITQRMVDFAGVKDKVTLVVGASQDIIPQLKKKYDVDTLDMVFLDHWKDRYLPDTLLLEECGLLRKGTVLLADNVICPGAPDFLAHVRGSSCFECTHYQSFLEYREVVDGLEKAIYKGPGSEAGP

[12] = Primary qHTS for inhibitors of nuclear receptor binding SET domain protein 2 (NSD2) in an RCH-ACV wild type WT cells (2C) (AID 1645877); also: nearly all actives have a fitted effect of over 70% in size; also: potency is read from the fitted curve at half-maximal effect
[13] = target: Cytochrome P450 2C9 (Homo sapiens) (UniProt P11712); assay: Cytochrome P450 family 2 subfamily C member 9 (CYP2C9) small molecule antagonists: luciferase biochemical (cell-free) qHTS assay (AID 1645842; active = well fitted curve in the direction sought with a large enough effect in the repeat runs; an effect the other way counts as inactive or inconclusive; also: potency is read from the fitted curve at half-maximal effect; nearly all actives have a fitted effect of over 55% in size)
Sequence of Cytochrome P450 2C9 (Homo sapiens) (P11712 whole entry, looked up): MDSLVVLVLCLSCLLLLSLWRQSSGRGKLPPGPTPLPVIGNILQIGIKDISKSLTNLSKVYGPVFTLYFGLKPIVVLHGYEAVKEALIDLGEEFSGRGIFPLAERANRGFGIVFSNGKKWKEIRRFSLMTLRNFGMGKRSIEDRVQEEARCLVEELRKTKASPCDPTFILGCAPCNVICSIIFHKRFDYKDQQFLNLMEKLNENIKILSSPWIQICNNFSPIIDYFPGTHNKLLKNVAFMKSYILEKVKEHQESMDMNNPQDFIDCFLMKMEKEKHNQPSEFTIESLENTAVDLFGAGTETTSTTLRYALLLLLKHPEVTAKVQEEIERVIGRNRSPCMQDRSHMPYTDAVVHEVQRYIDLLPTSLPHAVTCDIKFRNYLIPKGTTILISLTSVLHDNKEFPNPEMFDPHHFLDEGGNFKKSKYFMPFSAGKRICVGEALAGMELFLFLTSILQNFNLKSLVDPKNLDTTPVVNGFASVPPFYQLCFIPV
Procedure, shortened: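 P450-Glo CYP2C9 system: proluciferin substrate with enzyme in mix containing 0.4% BSA, 10 min at room temperature, then NADPH regeneration solution added and incubated 1 h at 37C. Detection reagent stopped reaction; luminescence read after 20 min as RLU.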

Cc1coc2c1C(=O)C(=O)c1c-2ccc2c1CCCC2(C)C
outcome [1]: inactive | Potency [2]: inactive | Potency [3]: 23.9 µM (active) | Potency [4]: inactive | Potency [5]: 53.6 µM (active) | outcome [6]: inactive | outcome [7]: inactive | Potency [8]: 30.1 µM (active) | outcome [9]: inactive | outcome [10]: inactive | activity [11]: -26.5%

CC(C)(C)OC(=O)Nc1ccc(-c2cc(C(=O)NCCCCCCC(=O)NO)no2)cc1
outcome [1]: inactive | Potency [2]: inactive | Potency [4]: 1.48 µM (active) | Potency [12]: 1.32 µM (active)

O=C(Nc1cc(C(F)(F)F)cc(C(F)(F)F)c1)c1cc(Cl)ccc1O
outcome [1]: inactive | Potency [2]: inactive | Potency [4]: 3.25 µM (active) and 2.63 µM (active) | Potency [12]: 2.3 µM (active) and 2.95 µM (active)

CCN(CC)CCNC(=O)c1ccc2nc(-c3ccccc3)c(-c3ccc(CN4CCC(n5c(=O)[nH]c6ccccc65)CC4)cc3)nc2c1
outcome [1]: inactive | Potency [2]: inactive | Potency [4]: 2.58 µM (active) and 3.32 µM (active) | Potency [12]: 2.58 µM (active) and 4.17 µM (active)

COc1cc(OC2CCN(C)CC2)ccc1Nc1ncc2c(n1)n(C1CCCC1)c(=O)n2C
outcome [1]: inactive | Potency [2]: inactive | Potency [4]: 5.25 µM (active) | Potency [12]: 3.72 µM (active)

O=C(O)[C@H](Cc1c[nH]c2ccccc12)N1C(=O)c2ccccc2C1=O
outcome [1]: inactive | Potency [2]: inactive | Potency [4]: inactive

COC(=O)Nc1ccc(-c2nc(N3CCOCC3)c3cnn(C4CCN(Cc5cccnc5)CC4)c3n2)cc1
outcome [1]: inactive | Potency [2]: inactive | Potency [4]: 0.833 µM (active) | Potency [12]: 0.662 µM (active)

C[C@@H]1CN(CC(=O)Nc2ccc3c(c2)Cc2cccc(-c4cc(=O)cc(N5CCOCC5)o4)c2S3)C[C@H](C)O1
outcome [1]: inactive | Potency [2]: inactive | Potency [4]: 5.9 µM (active) | Potency [12]: 4.68 µM (active)

CCCCCCCCCC(=O)N[C@@H](Cc1c[nH]c2ccccc12)C(=O)N[C@H](CC(N)=O)C(=O)N[C@@H](CC(=O)O)C(=O)N[C@@H]1C(=O)NCC(=O)N[C@@H](CCCN)C(=O)N[C@@H](CC(=O)O)C(=O)N[C@H](C)C(=O)N[C@@H](CC(=O)O)C(=O)NCC(=O)N[C@H](CO)C(=O)N[C@@H]([C@@H](C)CC(=O)O)C(=O)N[C@@H](CC(=O)c2ccccc2N)C(=O)O[C@@H]1C
outcome [1]: inactive | Potency [2]: inactive | Potency [4]: inactive | Potency [12]: inactive

Nc1ccccc1NC(=O)c1ccc(CNC(=O)OCc2cccnc2)cc1
outcome [1]: inactive | Potency [2]: inactive | Potency [4]: 578 nM (active) and 742 nM (active) | Potency [12]: 459 nM (active) and 662 nM (active)

C[C@]12CC[C@H](O)CC1=CCC1C2CC[C@]2(C)C(n3cnc4ccccc43)=CCC12 (stereo partly specified)
outcome [1]: inactive | Potency [2]: inactive | Potency [4]: inactive | Potency [12]: inactive

COc1cc2ncn(-c3cc(OCc4ccccc4C(F)(F)F)c(C(N)=O)s3)c2cc1OC
outcome [1]: inactive | Potency [2]: inactive | Potency [4]: 562 nM (active) and 1.05 µM (active) | Potency [12]: 794 nM (active) and 1.18 µM (active)

Nc1ccc(C(=O)c2cc3c(ccc4ccccc43)[nH]2)cc1
outcome [1]: inactive | Potency [2]: inactive | Potency [4]: 2.41 µM (active) | Potency [12]: 1.71 µM (active)

CCN(CC)CCCCNc1ncc2cc(-c3cc(OC)cc(OC)c3)c(NC(=O)NC(C)(C)C)nc2n1
outcome [1]: inactive | Potency [2]: inactive | Potency [4]: 16.4 µM (active) and 14.8 µM (active) | Potency [12]: 14.6 µM (active) and 14.8 µM (active)

Cc1cn2cc(C(=O)N(C)CCO)cc(N[C@@H]3CCOc4cccc(C)c43)c2n1
outcome [1]: inactive | Potency [2]: inactive | Potency [4]: inactive | Potency [12]: inactive

CN1CCN(c2ccc3nc(-c4c(N)c5c(F)cccc5[nH]c4=O)[nH]c3c2)CC1
outcome [1]: inactive | Potency [2]: inactive | Potency [4]: 1.3 µM (active) and 742 nM (active) | Potency [12]: 1.16 µM (active) and 742 nM (active)

CNC(=O)CN1CCC(Oc2cc3c(Nc4cccc(Cl)c4F)ncnc3cc2OC)CC1
outcome [1]: inactive | Potency [2]: inactive | Potency [13]: 9.52 µM (active) | Potency [4]: 16.3 µM (active) and 18.6 µM (active) | Potency [12]: 18.6 µM (active) | activity [11]: -36%
